Test results reported in the supplement of paper PMC12067093, “Discovery and optimisation of a covalent ligand for TRIM25 and its application to targeted protein ubiquitination” (Chemical Science, 2025).
Of roughly 21,000 targets only a part is listed; those with the largest changes were picked by preference.

Compound: Cc1cc(ccc1-c1ccccc1)C(=O)N1CCCN(CC1)C(=O)CCl [compound 10]
Experiment: probe-labelled cysteine peptide fold change vs DMSO (competition) (log2 fold change); higher = less target engagement (more negative = stronger competition)
Details: THP-1, incubation time: 4 h
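Note: competitive profiling in live THP-1 cells: cysteine peptides tagged with an iodoacetamide desthiobiotin (IA-DTB) probe, intensity after compound treatment relative to DMSO-treated cells.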

UniProt Q6UB99, sequence (Q6UB99 whole entry, looked up): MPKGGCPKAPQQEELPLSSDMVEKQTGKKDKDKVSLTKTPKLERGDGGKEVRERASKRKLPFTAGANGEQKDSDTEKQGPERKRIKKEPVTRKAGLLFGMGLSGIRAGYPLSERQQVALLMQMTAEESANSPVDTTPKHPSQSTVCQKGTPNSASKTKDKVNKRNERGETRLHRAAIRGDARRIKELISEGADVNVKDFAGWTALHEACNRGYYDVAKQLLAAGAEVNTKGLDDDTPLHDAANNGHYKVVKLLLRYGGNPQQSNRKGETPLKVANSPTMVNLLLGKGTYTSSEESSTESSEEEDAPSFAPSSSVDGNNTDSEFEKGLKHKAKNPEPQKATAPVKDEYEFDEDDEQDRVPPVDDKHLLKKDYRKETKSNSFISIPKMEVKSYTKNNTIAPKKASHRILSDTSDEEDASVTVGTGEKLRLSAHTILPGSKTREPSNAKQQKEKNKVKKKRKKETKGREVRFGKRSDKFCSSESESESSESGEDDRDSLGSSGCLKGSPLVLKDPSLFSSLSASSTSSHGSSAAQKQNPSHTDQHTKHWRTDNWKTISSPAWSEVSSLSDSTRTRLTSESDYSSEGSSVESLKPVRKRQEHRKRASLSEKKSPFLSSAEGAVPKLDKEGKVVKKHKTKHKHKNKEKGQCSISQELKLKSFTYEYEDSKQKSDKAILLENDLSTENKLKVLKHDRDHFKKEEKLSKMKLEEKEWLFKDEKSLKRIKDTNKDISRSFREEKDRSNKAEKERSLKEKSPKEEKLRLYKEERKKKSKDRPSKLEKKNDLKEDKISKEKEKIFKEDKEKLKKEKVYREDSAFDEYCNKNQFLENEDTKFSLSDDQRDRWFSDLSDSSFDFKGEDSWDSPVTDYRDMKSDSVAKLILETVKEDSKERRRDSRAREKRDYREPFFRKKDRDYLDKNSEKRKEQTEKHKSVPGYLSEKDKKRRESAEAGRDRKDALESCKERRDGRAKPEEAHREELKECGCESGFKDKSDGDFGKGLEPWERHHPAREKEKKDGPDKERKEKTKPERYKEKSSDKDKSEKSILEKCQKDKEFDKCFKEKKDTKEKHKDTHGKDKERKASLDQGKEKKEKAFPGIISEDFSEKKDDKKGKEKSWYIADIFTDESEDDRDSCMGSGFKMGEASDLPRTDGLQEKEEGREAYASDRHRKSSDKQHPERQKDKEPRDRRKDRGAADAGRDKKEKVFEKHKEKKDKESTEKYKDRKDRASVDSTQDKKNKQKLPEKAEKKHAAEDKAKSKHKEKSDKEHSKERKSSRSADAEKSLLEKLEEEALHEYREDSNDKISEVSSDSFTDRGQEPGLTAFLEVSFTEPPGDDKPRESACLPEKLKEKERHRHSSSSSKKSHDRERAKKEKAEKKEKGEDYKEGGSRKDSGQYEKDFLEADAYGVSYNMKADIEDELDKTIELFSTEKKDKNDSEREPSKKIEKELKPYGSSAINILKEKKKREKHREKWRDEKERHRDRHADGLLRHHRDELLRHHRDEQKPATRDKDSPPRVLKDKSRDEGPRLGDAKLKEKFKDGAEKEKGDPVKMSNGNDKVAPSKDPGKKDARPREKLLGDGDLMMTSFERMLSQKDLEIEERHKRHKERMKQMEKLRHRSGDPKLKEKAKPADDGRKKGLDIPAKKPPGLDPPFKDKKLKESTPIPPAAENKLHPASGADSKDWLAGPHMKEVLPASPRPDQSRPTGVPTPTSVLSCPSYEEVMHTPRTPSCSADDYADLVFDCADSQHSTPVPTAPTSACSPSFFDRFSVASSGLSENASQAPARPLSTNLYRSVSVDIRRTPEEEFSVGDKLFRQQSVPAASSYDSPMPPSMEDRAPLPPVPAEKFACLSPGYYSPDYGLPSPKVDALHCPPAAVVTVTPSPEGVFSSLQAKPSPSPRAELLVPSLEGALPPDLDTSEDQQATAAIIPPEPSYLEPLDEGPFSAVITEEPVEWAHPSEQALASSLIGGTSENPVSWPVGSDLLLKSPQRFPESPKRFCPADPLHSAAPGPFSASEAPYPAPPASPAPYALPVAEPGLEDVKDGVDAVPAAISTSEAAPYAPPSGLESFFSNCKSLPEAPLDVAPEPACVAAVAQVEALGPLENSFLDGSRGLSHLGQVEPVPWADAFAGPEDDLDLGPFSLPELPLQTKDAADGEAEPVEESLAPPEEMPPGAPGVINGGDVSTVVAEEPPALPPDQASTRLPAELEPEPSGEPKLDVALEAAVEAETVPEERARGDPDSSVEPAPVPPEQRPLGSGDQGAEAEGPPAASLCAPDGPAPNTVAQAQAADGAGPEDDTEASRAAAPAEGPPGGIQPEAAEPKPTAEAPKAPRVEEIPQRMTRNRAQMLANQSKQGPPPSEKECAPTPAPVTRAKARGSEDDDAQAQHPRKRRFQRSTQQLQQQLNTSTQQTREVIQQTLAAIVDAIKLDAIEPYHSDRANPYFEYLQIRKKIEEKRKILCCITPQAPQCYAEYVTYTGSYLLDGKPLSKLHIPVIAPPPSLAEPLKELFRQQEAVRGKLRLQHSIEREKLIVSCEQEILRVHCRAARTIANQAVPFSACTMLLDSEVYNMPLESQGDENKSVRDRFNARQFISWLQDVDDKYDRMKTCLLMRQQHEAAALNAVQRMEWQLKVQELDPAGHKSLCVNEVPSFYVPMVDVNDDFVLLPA
UniProt O75891, sequence (O75891 whole entry, looked up): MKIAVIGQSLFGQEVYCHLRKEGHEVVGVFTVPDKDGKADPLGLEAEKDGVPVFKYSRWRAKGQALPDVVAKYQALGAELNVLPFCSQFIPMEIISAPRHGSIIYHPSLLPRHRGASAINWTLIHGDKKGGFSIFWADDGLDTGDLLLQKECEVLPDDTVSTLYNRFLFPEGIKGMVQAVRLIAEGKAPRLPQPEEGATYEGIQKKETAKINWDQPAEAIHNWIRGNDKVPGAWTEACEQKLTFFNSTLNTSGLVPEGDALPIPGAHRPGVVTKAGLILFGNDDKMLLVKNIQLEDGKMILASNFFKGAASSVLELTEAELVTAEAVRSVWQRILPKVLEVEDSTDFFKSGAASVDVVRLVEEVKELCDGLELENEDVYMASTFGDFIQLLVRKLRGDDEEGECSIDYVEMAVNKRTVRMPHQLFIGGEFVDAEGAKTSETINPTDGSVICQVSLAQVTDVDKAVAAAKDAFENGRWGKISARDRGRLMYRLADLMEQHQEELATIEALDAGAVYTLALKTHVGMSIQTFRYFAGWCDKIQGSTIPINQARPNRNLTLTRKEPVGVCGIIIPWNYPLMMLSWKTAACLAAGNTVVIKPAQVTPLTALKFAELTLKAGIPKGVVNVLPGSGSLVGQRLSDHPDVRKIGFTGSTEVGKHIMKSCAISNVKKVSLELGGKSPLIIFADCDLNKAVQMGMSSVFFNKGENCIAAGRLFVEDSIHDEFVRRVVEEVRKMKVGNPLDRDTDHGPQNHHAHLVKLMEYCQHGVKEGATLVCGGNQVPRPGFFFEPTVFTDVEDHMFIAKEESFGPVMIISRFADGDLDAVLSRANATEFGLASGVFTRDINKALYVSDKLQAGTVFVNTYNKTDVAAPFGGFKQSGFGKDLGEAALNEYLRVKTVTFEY
UniProt Q9BZE9, sequence (Q9BZE9 whole entry, looked up): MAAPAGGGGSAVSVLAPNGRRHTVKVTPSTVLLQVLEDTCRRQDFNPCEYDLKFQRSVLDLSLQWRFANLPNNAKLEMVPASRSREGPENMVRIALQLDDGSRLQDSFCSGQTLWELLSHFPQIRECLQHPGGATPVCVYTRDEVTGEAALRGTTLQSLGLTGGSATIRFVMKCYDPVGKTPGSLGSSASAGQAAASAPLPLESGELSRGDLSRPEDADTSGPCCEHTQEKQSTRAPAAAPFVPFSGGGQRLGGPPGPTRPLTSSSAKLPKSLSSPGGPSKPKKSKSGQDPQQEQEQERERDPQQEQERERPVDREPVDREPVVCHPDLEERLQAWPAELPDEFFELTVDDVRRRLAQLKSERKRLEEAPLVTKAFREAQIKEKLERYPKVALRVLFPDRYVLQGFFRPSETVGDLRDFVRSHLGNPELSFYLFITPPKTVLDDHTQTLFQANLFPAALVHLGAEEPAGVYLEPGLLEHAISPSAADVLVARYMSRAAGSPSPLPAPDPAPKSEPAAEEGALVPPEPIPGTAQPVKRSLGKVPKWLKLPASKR
UniProt O14672, sequence (O14672 whole entry, looked up): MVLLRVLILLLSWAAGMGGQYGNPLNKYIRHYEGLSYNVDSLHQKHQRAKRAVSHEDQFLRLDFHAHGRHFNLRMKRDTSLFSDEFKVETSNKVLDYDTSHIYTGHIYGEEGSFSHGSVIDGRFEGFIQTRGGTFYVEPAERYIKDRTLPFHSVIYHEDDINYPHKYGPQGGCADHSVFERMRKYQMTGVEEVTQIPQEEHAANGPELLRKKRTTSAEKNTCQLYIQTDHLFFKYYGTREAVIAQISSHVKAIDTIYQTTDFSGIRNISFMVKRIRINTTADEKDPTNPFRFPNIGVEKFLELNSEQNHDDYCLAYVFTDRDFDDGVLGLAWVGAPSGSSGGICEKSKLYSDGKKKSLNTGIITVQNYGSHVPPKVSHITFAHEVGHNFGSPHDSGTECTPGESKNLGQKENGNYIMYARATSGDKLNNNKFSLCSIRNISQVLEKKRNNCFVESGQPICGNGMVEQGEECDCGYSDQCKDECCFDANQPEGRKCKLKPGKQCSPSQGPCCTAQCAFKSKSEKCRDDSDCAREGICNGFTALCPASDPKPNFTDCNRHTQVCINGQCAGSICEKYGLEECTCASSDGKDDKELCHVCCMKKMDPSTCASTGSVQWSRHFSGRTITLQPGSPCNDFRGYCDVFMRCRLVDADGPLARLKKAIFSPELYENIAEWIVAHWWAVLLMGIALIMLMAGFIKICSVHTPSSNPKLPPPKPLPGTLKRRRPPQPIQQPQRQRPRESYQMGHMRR
UniProt O00244, sequence (O00244 whole entry, looked up): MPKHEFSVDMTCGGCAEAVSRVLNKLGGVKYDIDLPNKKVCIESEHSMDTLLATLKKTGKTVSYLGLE

Target | probe-labelled cysteine peptide fold change (10 µM) | probe-labelled cysteine peptide fold change (50 µM)
ARHGEF6_Q15052_319_VGGCLLSLMPHFK (UniProt Q15052) | -0.297 | -0.105
ANKRD11_Q6UB99_1339_ESACLPEK (UniProt Q6UB99) | -0.0313 | -0.174
AIP_O00170_121+122_HCCGVAQMR (UniProt O00170) | -0.298 | -1.16
ALDH1L1_O75891_537_YFAGWCDK (UniProt O75891) | -0.0268 | -0.223
ALDH9A1_P49189_267_SPLIIFSDCDMNNAVK (UniProt P49189) | 0.208 | 0.2
ADAM10_O14672_530_DDSDCAR (UniProt O14672) | 0.552 | 1.2
ANAPC1_Q9H1A4_1074_LLQLCQR (UniProt Q9H1A4) | -0.0436 | 0.000425
ANKRD50_Q9ULJ7_113_QALAFHFCK (UniProt Q9ULJ7) | 1.31 | 1.7
ARHGAP25_P42331_448_CFLTSAFQGANSSK (UniProt P42331) | -0.526 | -1.52
ALDH1B1_P30837_169_TIPMDGQHFCFTR (UniProt P30837) | 0.00215 | -0.131
ARMC6_Q6NXE6_121_FCDQCK (UniProt Q6NXE6) | -0.142 | -0.663
ARHGAP44_Q17R89_193_ADALREEMEEAANRVEICR (UniProt Q17R89) | -0.0472 | -0.212
ATP2A1_O14983_349_SLPSVETLGCTSVICSDK (UniProt O14983) | -0.0681 | -0.0742
AIP_O00170_122_HCCGVAQMR (UniProt O00170) | -0.267 | -2.09
AKR7A2_O43488_132+156_RLQCPQVDLFYLHAPDHGTPVEETLHACQR (UniProt O43488) | -0.245 | -0.374
ASPSCR1_Q9BZE9_224+225_GDLSRPEDADTSGPCCEHTQEK (UniProt Q9BZE9) | -0.786 | -1.37

Target | probe-labelled cysteine peptide fold change (10 µM) | probe-labelled cysteine peptide fold change (50 µM)
ATP2B1_P20020_463+473_HLDACETMGNATAICSDK (UniProt P20020) | -0.241 | 0.05
AP1G1_O43747_392_ELLYFLDSCEPEFK (UniProt O43747) | 0.183 | 0.273
AFTPH_Q6ULP2_659_IFEACFPSILVPDAEEEVTSLK (UniProt Q6ULP2) | 0.0219 | -0.0706
AGL_P35573_126_VGADNHVLPLDCVTLQTFLAK (UniProt P35573) | 0.128 | 0.0379
ANKMY2_Q8IV38_390_LDVNSNCVNEEQPEAEVGISQK (UniProt Q8IV38) | -0.281 | -0.0242
AGL_P35573_767_EVPQMCIPGKIEEVVLEAR (UniProt P35573) | -0.292 | -0.537
ANAPC1_Q9H1A4_1630_LLVPVDVDTNTPCYALLEVTYK (UniProt Q9H1A4) | -0.151 | 0.155
ATAD1_Q8NBU5_229_AQFMSLWDGLDTDHSCQVIVMGATNRPQDLDSAIMR (UniProt Q8NBU5) | 0.117 | 0.088
ANXA4_P09525_315_KVLLVLCGGDD (UniProt P09525) | -0.0611 | -0.661
ATM_Q13315_2323_KLDASCAANNPSLK (UniProt Q13315) | -0.12 | -0.242
ATOX1_O00244_41_VCIESEHSMDTLLATLKK (UniProt O00244) | 0.237 | -0.215
ATP2B1_P20020_547_TECALLGLLLDLKR (UniProt P20020) | -0.138 | -0.507
AKAP8_O43823_395_IQFACSVCK (UniProt O43823) | 0.0747 | -0.348
ARFGEF1_Q9Y6D6_1729_QETSSLACGLR (UniProt Q9Y6D6) | -0.151 | 0.114
ALDH9A1_P49189_45_VIATFTCSGEK (UniProt P49189) | -0.00832 | 0.0216
